{
  "source": "PubChem BioAssay",
  "note": "Active and inactive are the calls of the source.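 The calls were made as follows: active = membrane potential signal rise above negative control mean plus 3 SD in both duplicates, also active in the earlier TRPC4 screen; inactive = the rest.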",
  "data": [
    {"target": "Short transient receptor potential channel 6 (Mus musculus) (UniProt Q61143)", "sequence (Q61143 whole entry, looked up)": "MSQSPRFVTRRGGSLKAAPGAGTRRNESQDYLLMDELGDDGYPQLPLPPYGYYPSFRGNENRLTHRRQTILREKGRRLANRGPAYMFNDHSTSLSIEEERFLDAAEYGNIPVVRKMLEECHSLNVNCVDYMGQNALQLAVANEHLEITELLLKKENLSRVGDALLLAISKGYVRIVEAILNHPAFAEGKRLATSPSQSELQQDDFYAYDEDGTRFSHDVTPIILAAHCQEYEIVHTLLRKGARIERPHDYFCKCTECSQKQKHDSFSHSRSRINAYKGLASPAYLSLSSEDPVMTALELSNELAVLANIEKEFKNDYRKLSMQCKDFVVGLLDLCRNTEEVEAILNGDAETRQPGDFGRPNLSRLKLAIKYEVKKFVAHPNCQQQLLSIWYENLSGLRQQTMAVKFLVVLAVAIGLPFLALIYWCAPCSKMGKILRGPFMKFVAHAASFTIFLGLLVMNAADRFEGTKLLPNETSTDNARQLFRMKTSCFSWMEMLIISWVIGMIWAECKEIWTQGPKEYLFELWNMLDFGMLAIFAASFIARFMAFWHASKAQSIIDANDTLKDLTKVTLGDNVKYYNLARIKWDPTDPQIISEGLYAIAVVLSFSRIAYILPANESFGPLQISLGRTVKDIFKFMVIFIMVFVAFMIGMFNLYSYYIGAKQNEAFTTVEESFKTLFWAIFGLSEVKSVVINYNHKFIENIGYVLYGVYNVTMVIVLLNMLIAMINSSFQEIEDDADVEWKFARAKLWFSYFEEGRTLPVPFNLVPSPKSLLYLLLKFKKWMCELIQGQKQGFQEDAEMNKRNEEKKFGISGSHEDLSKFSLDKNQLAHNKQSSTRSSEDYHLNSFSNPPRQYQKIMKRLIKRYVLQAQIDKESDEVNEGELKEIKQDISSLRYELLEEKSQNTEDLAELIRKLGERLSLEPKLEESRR", "assay": "activation of mouse TRPC6 channel, confirmation, selectivity assay for TRPC4 activator project, cell-based, HEK293, membrane potential dye, duplicate (AID 434950);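 as to activation: 0% = buffer only wells and 100% = acetylcholine maximal-effect wells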", "details": "HEK293 TRPC6, membrane potential fluorescence, at 10 µM; stronger effect = higher value", "values": [
      {"smiles": "Cc1ccc2oc(=O)c3cnn(CC(=O)NC4CCN(Cc5ccccc5)CC4)c3c2c1", "outcome": "inactive"},
      {"smiles": "CCCCC(=O)NNC(=S)NC(=O)c1ccc(C)cc1", "outcome": "inactive"},
      {"smiles": "COc1cc(/C=C/C(=O)c2ccc3c(c2)OCO3)cc(Cl)c1O", "activation": "427% (active)"},
      {"smiles": "CN(C)C(CNC(=O)C1CC(=O)N(Cc2ccccc2)C1)c1ccccc1", "note": "(configuration not stated)", "outcome": "inactive"},
      {"smiles": "Cc1ccccc1OCC(=O)NNC(=S)NC(=O)c1ccco1", "activation": "31.5% (active)"},
      {"smiles": "O=C(CCc1ccccc1)NNC(=S)NC(=O)c1ccc(Cl)cc1", "activation": "30% (active)"},
      {"smiles": "CN(CCOc1ccc(Cl)cc1)CC(O)c1ccccc1", "note": "(configuration not stated)", "activation": "52.5% (active)"},
      {"smiles": "Cc1onc(-c2ccccc2)c1C(=O)NC(=S)NNC(=O)c1ccco1", "activation": "30.5% (active)"},
      {"smiles": "CC(NCCC1(Cc2ccccc2Cl)CCOC(C)(C)C1)c1cccs1", "note": "(configuration not stated)", "outcome": "inactive"},
      {"smiles": "CN(C)C(CNC(=S)Nc1ccc(F)cc1)c1cccnc1", "note": "(configuration not stated)", "activation": "28.5% (active)"},
      {"smiles": "O=C(COc1ccccc1)NNC(=S)NC(=O)c1ccc(Cl)cc1Cl", "outcome": "inactive"},
      {"smiles": "CCN1CCN(c2c(S(=O)(=O)c3ccc(C)c(C)c3)cnc3ccc(F)cc23)CC1", "activation": "50% (active)"},
      {"smiles": "COc1ccc(C(CNC(=O)c2cccc(NS(=O)(=O)c3ccc(C)c(F)c3)c2)N(C)C)cc1", "note": "(configuration not stated)", "activation": "28.5% (active)"},
      {"smiles": "CCOC(=O)C1(CCOc2ccccc2)CCN(Cc2cnc(C)s2)CC1", "activation": "59.5% (active)"},
      {"smiles": "COc1ccc(/C=C/CN2CCCC(C(=O)c3ccc(OC)c(F)c3)C2)cc1", "note": "(configuration not stated)", "activation": "33% (active)"},
      {"smiles": "O=S(=O)(c1ccc(Cl)cc1)N1CCN2CCCC2C1", "note": "(configuration not stated)", "activation": "27% (active)"},
      {"smiles": "OC(CNC1CCCc2ccccc21)COc1ccc2ccccc2c1", "note": "(configuration not stated)", "activation": "55% (active)"}
    ]}
  ]
}
